In the library only some 6.2% were active in any assay of this set; here they are far more common.
FMDV inh = antivirals against foot and mouth disease virus. FMDV antiviral cell-based qHTS. Potency, µM (doses to about 57.9 µM), actives largely listed as inhibitors. 410,000 tested, 1.2% active. AID 1159524; calls by dose curve; tested in HEK293T cells; further: read-out not given here; nearly all actives have a fitted effect of over 45% in size
Lassa entry inh = inhibitors of Lassa virus binding or cell entry. Lassa virus pseudotype entry inhibition, cell reporter. Potency, µM (doses to about 37.9 µM), most hits filed as inhibitors. 300,000 tested, 1.2% active. AID 540256; calls by dose curve; tested in HEK293 cells; further: nearly all actives have a fitted effect of over 50% in size
HCMV inh = blocks human cytomegalovirus replication; 410,000 tested, 4.5% active; AID 1259415; activity change, negative = inhibition, % at 57.5 µM; HFF cells, HCMV-luciferase reporter, 72 h; hits give low values; in the data active means activity change below about -60%; inconclusive means no clear call, values can overlap the other calls; inactive means above about -39%
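Compounds were evaluated in HFFs infected with an HCMV luciferase reporter virus (MOI 1 PFU/cell). Luciferase in lysates collected 72 h post infection served as the replication measure.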
Marburg entry inh = Marburg virus entry inhibition | Potency, µM (highest dose often 37.8 µM), most hits filed as inhibitors | 300,000 tested, 1.8% active | Marburg virus pseudotyped entry inhibition, cell reporter; calls by dose curve; tested in HEK293 cells
Numbers stand for hits; i = inactive; ? = inconclusive; nt = not tested or not shown; + = active, no number; ! = not confirmed by another sample.

SMILES | FMDV inh | Lassa entry inh | HCMV inh | Marburg entry inh
COc1ccccc1Cn1c(=S)[nH]c2cc(C(=O)NCCN(C)C)ccc2c1=O | i | i | i | 10µM
Cc1nc2[nH]c(=S)[nH]c2c(=O)[nH]1 | i | i | -64 | i
CSC1=NC=C(C#N)C2=NC(c3c(Cl)cccc3Cl)NN12 (stereo unspecified) | 40µM | nt | nt | nt
Cc1ccccc1Cn1c(=O)n(CCCCCC(=O)NCc2ccc3c(c2)OCO3)c(=O)c2sccc21 | i | i | i | i
OCCNc1nc2ccccc2nc1NCCO | i | i | i | i
Cn1c(C(=O)N2CCCC(C(=O)NCc3ccc4c(c3)OCO4)C2)cc2sccc21 (stereo unspecified) | i | nt | i | i
O=C(Cn1c(=O)oc2ccccc21)Nc1nc(-c2ccc(Br)cc2)cs1 | i | ? | -61 | ?
CC(C)CNC(=O)c1cc2nc3c(c(C(F)(F)F)n2n1)CCc1ccccc1-3 | i | i | -66.9 | i
Brc1ccc(-c2csc(/N=C/N3CCCC3)n2)cc1 | i | ? | i | 8.9µM
CCN1C(=O)C(=Cc2ccc(C)s2)C(=O)N(CC)C1=S | 40µM | ? | i | ?
CNC(=S)N/N=C(\C)c1ccc2c(c1)OCCO2 | i | i | i | ?
CO/N=C1\CCCc2c(C(=O)NN)sc(SC)c21 | i | ? | -66 | ?
O=C1Nc2cc(C(=O)NCCN3CCCCCC3)ccc2S/C1=C\c1ccccc1 | i | nt | -100.3 | nt
O=c1[nH]sc2cc(F)ccc12 | i | i | -98.2 | ?
C(=Cc1cnc2ccccc2n1)c1ccc2c(c1)OCO2 | 1.78µM | nt | -80.8 | nt
Cc1cc(C(=O)CCl)c(C)n1-c1ccon1 | 22µM | ? | ? | ?
COc1cc2c(cc1OC)C(c1ccc(Cl)cc1)=NCC2 | i | nt | i | nt
CCOC(=O)c1ccc(N2C(=O)c3n[nH]c(C)c3C2c2ccc(OCC)cc2)cc1 (stereo unspecified) | ? | ? | -75.7 | ?
Cc1cnc(C)c(-c2cccc3c2OC(CNC(=O)C[C@@H]2C[C@@H](C)NC(=S)N2)C3)n1 (stereo partly specified) | i | nt | nt | nt
CC(=O)Nc1ccc(S(=O)(=O)N2c3ccccc3C(C)=CC2(C)C)cc1 | i | ? | -80.4 | ?
CCC(CC)C(=O)c1c[nH]c(C(=O)NCC2CCCO2)c1 (stereo unspecified) | i | 7.08µM | i | i
Cn1nc(C(F)(F)F)c2cc(C(=O)Nc3ccc(C(F)(F)F)cc3)sc21 | ? | ? | -106.3 | ?
CC1(C)CCC[C@]2(C)[C@H]3Cc4cc(O)ccc4O[C@]3(C)CC[C@@H]12 | i | nt | -88 | nt
COc1ccc(/C(C)=N/NC(=S)Nc2cc(C)ccc2C)cc1 | i | nt | ? | nt
Cc1nc2c(-c3ccc(F)cc3)c(C)nn2c(C)c1CCC(=O)Nc1ccccc1 | ? | nt | i | nt
SMILES | FMDV inh | Lassa entry inh | HCMV inh | Marburg entry inh
Cc1ccc(C2=NCC(C)n3nc4cc(C(F)(F)F)ccc4c32)cc1 (stereo unspecified) | nt | nt | i | nt
COC(=O)c1c(NC(=O)C(Cl)Cl)sc2c1C(C(=O)OC)CC2 (stereo unspecified) | ? | nt | -62 | nt
O=c1[nH]c(O)c(N=Nc2ccc3c(c2)OCCO3)c(=O)[nH]1 | ? | ? | -82 | ?
Cc1c(Cl)cccc1NC(=S)NCCc1ccc(Cl)cc1 | i | ? | -86 | ?
Cc1csc(NC(=O)CSc2nc3ccccc3c(=O)[nH]2)n1 | i | ? | i | 4.61µM
COc1ccc(CN(C2CCCC2)S(=O)(=O)c2cc(Br)ccc2Br)c(OC)c1 | nt | nt | i | ?
CC1CN(CC(=O)NCC2(N3CCOCC3)CCCC2)Cc2cc(Cl)ccc2O1 (stereo unspecified) | i | nt | nt | nt
Cc1ccc(NC(=O)C2CCN(c3ncnc4c3nc3n4CCCCC3)CC2)nc1 | ? | nt | -91 | nt
O=C1CCCC/C=C\C[C@H](CC(=O)N(CCO)Cc2ccccc2)C(=O)N[C@@H](c2ccccc2)CO1 | i | nt | -63.1 | nt
COc1ccc(/C=C2\SC(N)=NC2=O)cc1 | i | i | i | i
O=C(N=Nc1c(O)[nH]c2c(Cl)cc(Cl)cc12)c1ccccc1O | nt | nt | i | nt
CCNC(=O)C1(C)CCCN(C(=O)c2nc(C)oc2C)C1 (stereo unspecified) | i | nt | i | nt
COc1ccc2nc(N=NC3=C(O)CC(C)(C)CC3=O)sc2c1 | i | 15µM | -95 | 13µM
COCc1c(C(=O)N2CCN(c3ccccc3)CC2)cnn1-c1nccc(-c2ccco2)n1 | i | nt | nt | nt
CC1CC(C)CN(C(=O)CCNS(=O)(=O)c2ccc3c(c2)CCC(=O)N3)C1 (stereo unspecified) | i | i | i | i
CCOc1ccc(NC(=O)c2ccc3c(=O)n4c(nc3c2)CCCCC4)cc1 | ? | i | -63.1! | i
CCOC1=C2[C@@H](CN(S(=O)(=O)c3ccccc3C)[C@H]2c2ccc(Cl)cc2)[C@H]2C(=O)NC(=O)[C@H]2C1 | i | nt | -76 | nt
CCOc1ccc(C2c3[nH]c4ccccc4c3CCN2C(=O)CCC2CCCC2)cc1 (stereo unspecified) | i | ? | -80 | nt
Cc1ccc(C(=O)CC2(O)C(=O)N(CCc3ccccc3)c3ccc(Cl)cc32)cc1 (stereo unspecified) | i | ? | -104 | i
Cc1sc(NC(=O)Cn2c(=O)oc3ccccc32)nc1-c1ccc(Cl)cc1 | i | i | -61 | i
Cc1ccc(S(=O)(=O)CC(=O)Nc2sc3c(c2C(N)=O)CCCC3)cc1 | i | i | + | nt
CC(NC(=O)c1cccc(Br)c1)c1ccccc1 (stereo unspecified) | i | i | -69.9 | ?
COc1ccc(/C=C/C(=O)Nc2ccc(C)c(S(=O)(=O)N3CCOCC3)c2)cc1 | ? | nt | -95 | nt
Cc1ccc(C(c2ccccc2)c2c(C)[nH]c3ccccc23)s1 (stereo unspecified) | i | i | -83.4 | nt
CC(=O)c1cccc(NC(=O)c2ccc(S(=O)(=O)N3CCCCC3)cc2)c1 | ? | i | ? | ?
SMILES | FMDV inh | Lassa entry inh | HCMV inh | Marburg entry inh
Cc1cc(Br)cc(/C=N/NC(=O)c2ccc3c(c2)OCO3)c1O | i | nt | -102.8 | nt
COc1ccc(NC(=O)c2[nH]c(C)c(C(C)=O)c2C)cc1Cl | i | ? | i | ?
CC(CN1CCNCC1)(NS(=O)(=O)c1ccccc1)c1ccccc1 (stereo unspecified) | i | i | i | 11µM
CCOC(=O)c1c(NC(=O)c2cc(OCC)c(OCC)c(OCC)c2)sc2c1CCCCC2 | i | i | i | nt
COc1cc2nc(N(C)C)c(CNCc3cccc4ccccc34)cc2c(OC)c1OC | i | nt | nt | nt
Cc1cc(C(F)(F)F)nc(SCC(=O)Nc2ccccc2)n1 | i | i | i | i
C/C(=N\NC(=O)c1cc2ccccc2cc1O)c1ccccn1 | ? | ? | -98.5 | ?
Cc1cccc(OCCn2nnc3sc4c(c3c2=O)CCCC4)c1 | i | i | i | ?
Cc1cccc(-c2nc3c(NCc4cccc(N(C)C)c4)nccc3[nH]2)c1 | nt | nt | i | nt
COc1cc(C2C3=C(COC3=O)Oc3cc4c(cc32)OCO4)cc(OC)c1OC (stereo unspecified) | i | ? | -84 | ?
CC(NCC(=O)Nc1ccccc1C(=O)NC1CC1)c1cccc(Cl)c1 (stereo unspecified) | i | i | i | ?
CC(C)(C)C(=O)Nc1ccc(Sc2ccc([N+](=O)[O-])cc2)cc1 | ? | i | i | ?

Screening data from PubChem.
